The supplement of paper PMC10681739

Target: RUNX1 (UniProt Q01196)
Assay: RUNX1 binding intensity (PBM fluorescence), RUNX1 alone (arbitrary fluorescence units); higher = stronger binding
Settings: RUNX1 concentration 2 nM; ETS1 concentration 0 nM
Method: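 Cooperative gcPBM on 36-bp genomic probes with neighbouring ETS1 and RUNX1 sites. Recombinant human RUNX1 (2 nM) was incubated alone or with ETS1 (25 nM) and detected with anti-RUNX1 antibody plus Alexa488 secondary. Values are medians over 4 replicate spots; the RUNX1+ETS1 data were normalised to the RUNX1-only data. The probes sit in constant array flanks that are not printed.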
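Note: Full-length recombinant human RUNX1 bound to double-stranded 36-bp genomic probes on a high-density microarray, scored as Alexa488 fluorescence per spot via anti-RUNX1 antibody, median of four replicate spots.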

Chain of RUNX1 (Q01196 whole entry): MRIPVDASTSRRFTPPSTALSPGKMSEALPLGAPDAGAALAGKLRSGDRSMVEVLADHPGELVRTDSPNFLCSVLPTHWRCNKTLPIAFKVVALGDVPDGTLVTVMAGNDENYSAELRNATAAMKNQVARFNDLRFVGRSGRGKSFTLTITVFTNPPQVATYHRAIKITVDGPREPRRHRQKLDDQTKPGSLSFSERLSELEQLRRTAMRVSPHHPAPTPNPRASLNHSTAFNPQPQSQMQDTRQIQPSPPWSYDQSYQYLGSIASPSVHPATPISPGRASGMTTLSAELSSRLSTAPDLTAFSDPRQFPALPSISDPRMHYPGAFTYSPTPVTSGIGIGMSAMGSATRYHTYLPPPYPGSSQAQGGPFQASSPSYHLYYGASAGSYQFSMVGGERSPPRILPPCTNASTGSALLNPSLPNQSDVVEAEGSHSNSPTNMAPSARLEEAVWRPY

| Sequence | RUNX1 binding intensity |
| --- | --- |
| CATCCAGGACGGAAACAGCATCCCCACCGCGGGAGC | 855 |
| TCTCCTTTCAGGAAGCTGCACCCAAACCACCCTCAG | 996 |
| CCCACTCCACTTCCGCCACCGCCGCAGCCGCCGCTG | 1980 |
| ACAGGAAGTGTCTCTATAGAAACCAAACCACAGAAA | 935 |
| AGGCTTCCTGTTTTATCTCGTGTGTGTGGTGCACCA | 970 |
| CAGTGGCAGGAAGAGGTCAGAAACCACTCGTGGTGG | 816 |
| AAAGCAAACAGGAAGTGCTGTGGTAACAAGGCCCCA | 728 |
| TGGGGCTCTTCCTGCTTATGTGACCACAGCACCTTG | 936 |
| ACAGATAGTGATATCCTGTGGTCAATTCCCTCCCCT | 1030 |
| CGAGCTCGGTGTTCCGCTTTTTGTGGGCCGGGTGGG | 1080 |
| TACCCAGAAAGGAAGTGGAACCTGCGGTGAGGCCCC | 875 |
| TCCCCTTTCCGGGAAGGGTTGGGGATCTGACCACGT | 728 |
| AGGTACCAGGCCCGGAAACCACGGAAAGGGGAACTT | 862 |
| CTGCTAGCGGAAGCAGCCAAGCCCACAGGCTCCAGG | 732 |
| GGCTCGGCAAACATCCGGCTCCGCGGTGGAACGGGA | 785 |
| TCACATCCTGTAATGGTTTGCGCATACCACAGTTCT | 825 |
| AACAAACCGGATGGGGTTGCCACCCGCAATCTTGTC | 826 |
| TCCCCGGCAGCTTCCTCGCCCCGACCGCAGTGTTCC | 1780 |
| GACCAGGAAACGGGGCGTGGCGGCCGCCGTGGTTAC | 806 |
| CCATCCAGGAAGCTTATGGTGCGACCGCAGTGTGCC | 908 |

| Sequence | RUNX1 binding intensity |
| --- | --- |
| AACAAACCGGATGGGGTTCCCACCCGCAATCTTGTC | 830 |
| GTAGAGACAGGAAATTATGTTGGTTTTCTTGCAGAA | 724 |
| CTGCTGCTTTTAGGATGTGGTTTTATTATTGTCGGG | 1020 |
| AACACCACTTCCTACTGTGAAACCACACTGTATTTG | 1200 |
| AGAACCACTTCCTCTCAGTAAACCACAGAGACTGTA | 1790 |
| TGCTTCCCGTCCGTGTCGCGGCCCTGCGGTTGGCGG | 1080 |
| AGGACCGGAAGTGCCCGAGGGCGGCCGCAGAACGGT | 719 |
| ATACTGAGTCATTTCCTGTGGTGTTATTGTGTTGTA | 993 |
| GAGACTTTCGCTTCCGGCTGCCGCAGGCGCTTCGCT | 710 |
| ACTGAAAACAGCACAGGATGTGGTCTGCCAGGTGCC | 752 |
| GTTGGGCTTTGAGGATGTGGGTTCTAGAAGTTTACA | 890 |
| CAAAAGTGCTTCCTCTCGAGGGGTTGTGGTTCTTAC | 716 |
| CCATTCACGGGCTTCCGCGGTGTCCCCACCCCCTAA | 1080 |
| TTTCTCTTCCTGTTTCCACCCTGACCACAGCCAGCT | 2930 |
| GCGAGACGCGGAAGAGGCTTGCGGTTGACCAAAGAA | 1830 |
| TGAGCAAGTTCCTTCCTGTCTGTGGTCCAGGGTTTA | 747 |
| CAGTGGCTAAGGATCCGGTGTTGCGGTGATACATGA | 804 |
| CCTCCCGACCGGAAGCCCCGCCACAGAGCGGGTTGT | 848 |
| GGAGCGCGCCGGAAACGCGCGGCTGCGGCCCGGGAG | 722 |
| CCCCCTGAACATCCGGGGCCTTTTAACCGCCCACGG | 937 |
